Measurements published in PubChem BioAssay (EPA / NIEHS).
Calls of active or inactive are those of the source. How the source made its calls: active means hit-call score of the fitted dose curve at least 0.9, where 1 is the maximum; inactive means score below 0.9.

Assays:
[1] = ATG_GLI_CIS: Attagene CIS-FACTORIAL HepG2 Assay for human Zinc Finger Protein GLI1 (AID 2282945); settings: HepG2, Attagene cis-factorial reporter mRNA, GLI element; actives raise or lower the signal
Method in brief: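 Bidirectional curve fits relative to DMSO, using reporter mRNA levels from RT-PCR plus capillary electrophoresis. Cells were HepG2 transiently carrying cis-regulated reporter constructs, harvested 24 h after dosing.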

[2] = ATG_GRE_CIS: Attagene CIS-FACTORIAL HepG2 Assay for human Glucocorticoid Response Elements (GRE) (AID 2282947); settings: HepG2 GRE cis-reporter, Attagene multiplex mRNA; actives raise or lower the signal
Method in brief: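 Transient MRTU transfection of human HepG2 liver cells; cis-regulated reporters report endogenous factors. 24 h dosing → RNA isolation → RT-PCR → 6-FAM primer extension → HpaI cut → CE fragment analysis. Bidirectional fit, DMSO negative control.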

[3] = ATG_ISRE_CIS: Attagene CIS-FACTORIAL HepG2 Assay for human Interferon Regulatory Factor 1 (IRF1) binding to an Interferon-Stimulated Response Element (ISRE) (AID 2282948); settings: HepG2 ISRE cis-reporter (Attagene), mRNA transcription readout; actives raise or lower the signal
Method in brief: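 Transfected HepG2 (multiple reporter transcription units, cis elements) dosed 24 h. RNA → oligo(dT) RT → PCR → 6-FAM primer extension → HpaI → CE. DMSO = negative control/baseline.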

[4] = ATG_M_32_CIS: Attagene CIS-FACTORIAL HepG2 Assay for M32 Transcription Factor (Internal Marker) (AID 2282949); settings: HepG2 Attagene cis-factorial M32 reporter, mRNA; actives raise or lower the signal;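 further: background control marker of the multiplexed CIS panel rather than a real target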
Method in brief: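 HepG2 cells transiently transfected with multiplexed cis-regulated reporter units, dosed 24 h. Reporter mRNA quantified by RT-PCR, 6-FAM labelling, HpaI digestion and capillary electrophoresis; bidirectional fit vs DMSO.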

[5] = ATG_M_06_CIS: Attagene CIS-FACTORIAL HepG2 Assay for M06 Transcription Factor (Internal Marker) (AID 2282950); settings: HepG2 Attagene CIS-FACTORIAL M06 internal marker reporter; actives raise or lower the signal
Method in brief: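 HepG2 cells transiently transfected with cis-regulated multiple reporter transcription units were exposed to chemical for 24 h; reporter mRNA was quantified by RT-PCR, 6-FAM primer labelling, HpaI digestion and capillary electrophoresis, fitted bidirectionally against DMSO.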

[6] = target: Hypoxia-inducible factor 1-alpha (Homo sapiens) (UniProt Q16665); assay: ATG_HIF1a_CIS: Attagene CIS-FACTORIAL HepG2 Assay for human Hypoxia Inducible Factor 1 (HIF1A) (AID 2282951); settings: HepG2 Attagene cis-factorial HIF1a reporter transcription; actives raise or lower the signal
Method in brief: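 In this multiplexed cell assay, HepG2 cells bearing transfected cis reporters are dosed for 24 h and reporter mRNA is read by RT-PCR plus capillary electrophoresis; signal increases and decreases are both scored against DMSO.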

[7] = target: Hepatocyte nuclear factor 6 (Homo sapiens) (UniProt Q9UBC0); assay: ATG_HNF6_CIS: Attagene CIS-FACTORIAL HepG2 Assay for human Hepatocyte Nuclear Factor 6 (HNF6) (AID 2282952); settings: HepG2 Attagene cis-factorial HNF6 reporter transcription; actives raise or lower the signal
Method in brief: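 Transiently transfected HepG2 cells expressing cis-regulated reporter transcription units were exposed to chemical for 24 h in a 24-well format. Reporter transcript abundance was determined by fluorescence capillary electrophoresis.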

[8] = target: Heat shock factor protein 1 (Homo sapiens) (UniProt Q00613); assay: ATG_HSE_CIS: Attagene CIS-FACTORIAL HepG2 Assay for human Heat Shock Transcription Factor 1 (HSE) (AID 2282953); settings: HepG2 HSE cis-reporter, Attagene RNA transcription; actives raise or lower the signal
Method in brief: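 HepG2 cells transiently transfected with multiple reporter transcription units under cis-regulatory promoter control, measuring endogenous transcription factor activity. After 24 h chemical exposure, reporter mRNA quantified by RT-PCR, fluorescent labelling, HpaI digestion and capillary electrophoresis; bidirectional fit versus DMSO.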

[9] = ATG_MRE_CIS: Attagene CIS-FACTORIAL HepG2 Assay for human Metal Responsive Element (MRE) (AID 2282954); settings: HepG2 MRE cis-reporter transcription, Attagene multiplex; actives raise or lower the signal
Method in brief: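 Transient MRTU transfection of HepG2 (FuGene 6); 24 h dosing; total RNA → oligo(dT) RT, PCR, 6-FAM primer extension, HpaI cut, CE. Bidirectional fit vs DMSO.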

[10] = ATG_PBREM_CIS: Attagene CIS-FACTORIAL HepG2 Assay for human Phenobarbital-responsive Enhancer Module (PBREM) (AID 2282955); settings: HepG2 PBREM cis-reporter, Attagene multiplexed transcription; actives raise or lower the signal
Method in brief: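 After a 24 h incubation with test chemical, transfected HepG2 cells yield total RNA; reporter-specific RT-PCR products are fluorescently labelled, HpaI-digested and resolved by capillary electrophoresis against ROX size standards.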

[11] = target: Paired box protein Pax-6 (Homo sapiens) (UniProt P26367); assay: ATG_Pax6_CIS: Attagene CIS-FACTORIAL HepG2 Assay for human Paired Box 6 (PAX6) (AID 2282956); settings: HepG2 CIS-FACTORIAL PAX6 reporter transcription, RNA readout; actives raise or lower the signal
Method in brief: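 Transient MRTU transfection of HepG2 → compound exposure 24 h → TriZol RNA, oligo(dT) RT → PCR, 6-FAM primer extension, HpaI cut → capillary electrophoresis; activity fitted both directions against DMSO.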

[12] = ATG_PXRE_CIS: Attagene CIS-FACTORIAL HepG2 Assay for human Pregnane X Receptor Element (PXRE) (AID 2282957); settings: HepG2 Attagene CIS-FACTORIAL PXRE reporter, mRNA; actives raise or lower the signal
Method in brief: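 Cis-element reporter mRNA in human hepatoma HepG2 cells is measured 24 h post-dosing by RT-PCR, primer-extension labeling and capillary electrophoresis; gain or loss of signal is fitted relative to DMSO.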

[13] = ATG_PPRE_CIS: Attagene CIS-FACTORIAL HepG2 Assay for human Peroxisome Proliferator-activated Response Element (PPRE) (AID 2282958); settings: HepG2 PPRE cis-element reporter, Attagene transcription factor profiling; actives raise or lower the signal
Method in brief: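 Multiplexed reporter transcription units under cis-regulatory promoters were transfected into HepG2 cells to capture endogenous factor activity. A 24 h incubation preceded RNA isolation and fluorescent RT-PCR fragment analysis.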

[14] = ATG_RORE_CIS: Attagene CIS-FACTORIAL HepG2 Assay for human RAR-related Orphan Receptor Element (RORE) (AID 2282959); settings: HepG2 Attagene cis-factorial RORE reporter, mRNA; actives raise or lower the signal
Method in brief: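 Fluorescence intensity of reporter-specific cDNA fragments, separated by capillary electrophoresis, gives the signal. Source: HepG2 liver cells transiently transfected with cis-element reporters and exposed 24 h; DMSO-normalized bidirectional fit.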

[15] = ATG_Sox_CIS: Attagene CIS-FACTORIAL HepG2 Assay for human SRY-box transcription factor (SOX) (AID 2282960); settings: HepG2 Attagene cis-factorial SOX reporter, mRNA; actives raise or lower the signal
Method in brief: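 After 24 h of chemical treatment, transfected HepG2 reporter cells are lysed for total RNA. Transcript levels come from RT-PCR with labelled primer extension and capillary electrophoresis, analysed bidirectionally versus DMSO.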

[16] = target: Transcription factor Sp1 (Homo sapiens) (UniProt P08047); assay: ATG_Sp1_CIS: Attagene CIS-FACTORIAL HepG2 Assay for human Specificity Protein 1 (Sp1) (AID 2282961); settings: HepG2 Sp1 cis-reporter transcription, actives raise or lower the signal
Method in brief: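 Sp1-driven reporter mRNA, read as capillary electrophoresis fluorescence after RT-PCR, in transiently transfected HepG2 cells dosed for 24 h; signal change in either direction relative to DMSO.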

[17] = ATG_SREBP_CIS: Attagene CIS-FACTORIAL HepG2 Assay for human Sterol Regulatory Element Binding (SREBP) (AID 2282962); settings: HepG2 Attagene cis-factorial SREBP reporter, mRNA; actives raise or lower the signal
Method in brief: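 Transfected HepG2 (cis-regulated reporter library, endogenous TFs) → compound 24 h → total RNA → oligo(dT) RT → reporter-specific PCR → FAM primer extension, HpaI cut → CE fluorescence. Fit bidirectional vs DMSO.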

[18] = target: Signal transducer and activator of transcription 3 (Homo sapiens) (UniProt P40763); assay: ATG_STAT3_CIS: Attagene CIS-FACTORIAL HepG2 Assay for human Signal Transducer and Activator of Transcription 3 (STAT3) (AID 2282963); settings: HepG2, Attagene cis-factorial STAT3 reporter transcription; actives raise or lower the signal
Method in brief: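 Endogenous STAT3-responsive cis-element activity was read in transiently transfected HepG2 cells after 24 h treatment. Reporter transcripts were quantified via RT-PCR and capillary electrophoresis, with DMSO as negative control and bidirectional curve fitting.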

[19] = ATG_TA_CIS: Attagene CIS-FACTORIAL HepG2 Assay for human TA Basal Promoter (AID 2282964); settings: HepG2 Attagene CIS-factorial TA basal promoter reporter; actives raise or lower the signal
Method in brief: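 HepG2 cells transiently transfected with multiplexed cis-promoter reporter units, dosed 24 h. Reporter mRNA measured by RT-PCR, 6-FAM labelling, HpaI digestion and capillary electrophoresis; bidirectional fit versus DMSO baseline, serving as background control.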

Measured: AC50

Sequence of Paired box protein Pax-6 (Homo sapiens) (P26367 whole entry, looked up): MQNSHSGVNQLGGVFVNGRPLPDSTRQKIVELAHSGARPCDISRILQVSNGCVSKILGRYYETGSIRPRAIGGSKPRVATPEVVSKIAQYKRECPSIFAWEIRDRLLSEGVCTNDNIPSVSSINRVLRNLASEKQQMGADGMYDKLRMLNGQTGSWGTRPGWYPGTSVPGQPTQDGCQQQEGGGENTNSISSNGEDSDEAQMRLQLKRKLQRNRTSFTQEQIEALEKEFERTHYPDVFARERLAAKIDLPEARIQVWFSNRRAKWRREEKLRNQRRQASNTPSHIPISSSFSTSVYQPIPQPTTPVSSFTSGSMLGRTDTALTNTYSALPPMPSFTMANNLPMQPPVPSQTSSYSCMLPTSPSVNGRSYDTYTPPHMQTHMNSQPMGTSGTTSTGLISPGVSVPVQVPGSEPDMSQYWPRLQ
Sequence of Hypoxia-inducible factor 1-alpha (Homo sapiens) (Q16665 whole entry, looked up): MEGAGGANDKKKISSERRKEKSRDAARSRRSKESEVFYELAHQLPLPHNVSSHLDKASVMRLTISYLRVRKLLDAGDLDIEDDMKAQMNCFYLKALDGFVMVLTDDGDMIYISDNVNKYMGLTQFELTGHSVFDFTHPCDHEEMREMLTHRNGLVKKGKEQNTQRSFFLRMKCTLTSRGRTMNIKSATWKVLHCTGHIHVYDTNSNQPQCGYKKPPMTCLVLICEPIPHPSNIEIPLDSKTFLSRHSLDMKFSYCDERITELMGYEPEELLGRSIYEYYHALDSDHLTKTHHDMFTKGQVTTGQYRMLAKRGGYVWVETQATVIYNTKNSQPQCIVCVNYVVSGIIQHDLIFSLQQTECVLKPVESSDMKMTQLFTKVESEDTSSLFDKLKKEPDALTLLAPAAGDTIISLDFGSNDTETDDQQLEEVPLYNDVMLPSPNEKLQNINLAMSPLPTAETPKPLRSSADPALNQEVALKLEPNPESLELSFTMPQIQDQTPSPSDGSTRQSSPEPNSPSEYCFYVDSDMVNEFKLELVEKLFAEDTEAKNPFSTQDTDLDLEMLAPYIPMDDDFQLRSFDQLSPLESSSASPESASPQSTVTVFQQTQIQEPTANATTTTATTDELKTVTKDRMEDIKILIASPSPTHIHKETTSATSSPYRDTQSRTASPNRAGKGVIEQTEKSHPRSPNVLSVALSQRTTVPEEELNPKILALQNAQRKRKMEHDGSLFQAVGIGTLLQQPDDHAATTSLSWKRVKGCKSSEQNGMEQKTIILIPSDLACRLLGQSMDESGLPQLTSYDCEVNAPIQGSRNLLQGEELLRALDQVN
Sequence of Signal transducer and activator of transcription 3 (Homo sapiens) (P40763 whole entry, looked up): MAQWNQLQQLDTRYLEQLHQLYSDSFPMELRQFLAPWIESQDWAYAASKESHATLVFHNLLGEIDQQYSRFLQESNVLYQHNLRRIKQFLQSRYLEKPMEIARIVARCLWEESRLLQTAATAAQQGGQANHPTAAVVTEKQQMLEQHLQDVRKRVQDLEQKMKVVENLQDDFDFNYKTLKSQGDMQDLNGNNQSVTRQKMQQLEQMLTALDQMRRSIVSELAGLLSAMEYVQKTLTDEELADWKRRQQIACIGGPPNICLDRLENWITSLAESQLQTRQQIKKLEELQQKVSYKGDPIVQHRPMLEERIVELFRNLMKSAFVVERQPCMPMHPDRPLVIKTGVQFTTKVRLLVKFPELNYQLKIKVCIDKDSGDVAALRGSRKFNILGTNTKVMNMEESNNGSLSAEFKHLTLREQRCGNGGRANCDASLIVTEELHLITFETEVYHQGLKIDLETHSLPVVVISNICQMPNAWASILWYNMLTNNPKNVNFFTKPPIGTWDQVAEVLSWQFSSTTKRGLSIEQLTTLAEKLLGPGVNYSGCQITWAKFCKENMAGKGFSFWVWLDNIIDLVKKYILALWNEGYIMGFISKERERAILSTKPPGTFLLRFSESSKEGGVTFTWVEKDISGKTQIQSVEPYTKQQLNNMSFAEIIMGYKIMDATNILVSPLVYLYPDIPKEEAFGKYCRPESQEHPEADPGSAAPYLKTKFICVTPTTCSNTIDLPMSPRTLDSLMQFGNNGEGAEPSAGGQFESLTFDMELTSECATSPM
Sequence of Transcription factor Sp1 (Homo sapiens) (P08047 whole entry, looked up): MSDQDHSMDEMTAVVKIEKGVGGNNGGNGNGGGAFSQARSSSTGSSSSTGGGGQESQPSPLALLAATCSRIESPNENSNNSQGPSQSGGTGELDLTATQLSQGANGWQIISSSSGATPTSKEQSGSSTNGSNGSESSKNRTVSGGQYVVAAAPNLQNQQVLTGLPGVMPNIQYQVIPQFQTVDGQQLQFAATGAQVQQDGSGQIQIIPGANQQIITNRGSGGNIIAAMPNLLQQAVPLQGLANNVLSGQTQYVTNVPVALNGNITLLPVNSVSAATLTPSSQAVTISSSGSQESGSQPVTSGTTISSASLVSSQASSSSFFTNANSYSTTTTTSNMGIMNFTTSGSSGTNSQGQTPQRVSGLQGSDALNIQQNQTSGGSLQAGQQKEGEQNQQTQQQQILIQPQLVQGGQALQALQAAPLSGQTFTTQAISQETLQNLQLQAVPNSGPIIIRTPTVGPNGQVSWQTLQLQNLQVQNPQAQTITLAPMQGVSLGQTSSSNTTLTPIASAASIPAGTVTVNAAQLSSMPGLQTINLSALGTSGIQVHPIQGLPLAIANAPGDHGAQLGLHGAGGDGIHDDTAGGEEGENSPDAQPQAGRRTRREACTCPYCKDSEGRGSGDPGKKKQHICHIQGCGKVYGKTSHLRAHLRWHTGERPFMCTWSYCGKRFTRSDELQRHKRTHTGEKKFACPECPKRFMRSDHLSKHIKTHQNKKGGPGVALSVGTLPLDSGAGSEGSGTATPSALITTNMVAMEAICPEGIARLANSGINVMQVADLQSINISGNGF
Sequence of Hepatocyte nuclear factor 6 (Homo sapiens) (Q9UBC0 whole entry, looked up): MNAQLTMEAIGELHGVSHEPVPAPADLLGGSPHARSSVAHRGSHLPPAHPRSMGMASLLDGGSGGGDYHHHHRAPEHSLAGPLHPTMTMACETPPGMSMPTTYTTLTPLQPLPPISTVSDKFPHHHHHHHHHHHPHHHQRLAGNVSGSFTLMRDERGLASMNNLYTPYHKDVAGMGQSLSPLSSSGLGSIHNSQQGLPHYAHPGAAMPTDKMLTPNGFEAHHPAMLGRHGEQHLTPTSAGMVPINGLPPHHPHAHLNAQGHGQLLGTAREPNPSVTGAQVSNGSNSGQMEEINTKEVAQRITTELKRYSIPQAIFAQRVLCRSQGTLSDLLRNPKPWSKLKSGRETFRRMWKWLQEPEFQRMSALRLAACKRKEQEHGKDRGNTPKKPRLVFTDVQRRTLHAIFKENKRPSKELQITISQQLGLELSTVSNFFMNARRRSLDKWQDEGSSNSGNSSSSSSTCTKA
Sequence of Heat shock factor protein 1 (Homo sapiens) (Q00613 whole entry, looked up): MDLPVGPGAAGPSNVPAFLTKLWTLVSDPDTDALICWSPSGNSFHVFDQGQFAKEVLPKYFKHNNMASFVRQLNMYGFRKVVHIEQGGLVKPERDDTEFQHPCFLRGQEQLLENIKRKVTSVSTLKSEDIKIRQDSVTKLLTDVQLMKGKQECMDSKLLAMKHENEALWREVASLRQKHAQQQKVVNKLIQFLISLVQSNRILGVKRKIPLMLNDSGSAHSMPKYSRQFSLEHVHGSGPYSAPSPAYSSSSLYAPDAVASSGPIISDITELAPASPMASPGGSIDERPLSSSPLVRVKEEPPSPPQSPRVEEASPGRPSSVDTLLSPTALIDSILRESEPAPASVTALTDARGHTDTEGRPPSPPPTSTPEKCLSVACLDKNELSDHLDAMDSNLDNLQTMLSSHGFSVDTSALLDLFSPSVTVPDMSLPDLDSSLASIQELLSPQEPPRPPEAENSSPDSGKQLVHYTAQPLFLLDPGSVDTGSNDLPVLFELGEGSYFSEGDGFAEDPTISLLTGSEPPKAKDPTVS

COCCOC[C@H](CC1(C(=O)NC2CCC(C(=O)O)CC2)CCCC1)C(=O)Oc1ccc2c(c1)CCC2 (some centres undefined)
active: [12] 20.2 µM
inactive: all other assays above

COc1ccc2c(c1)c(CC(=O)O)c(C)n2C(=O)c1ccc(Cl)cc1
active: [13] 12.5 µM
not listed: [6]
inactive: all other assays above

Nc1ccc2c(c1)C(=O)c1ccccc1C2=O
active: [12] 26.9 µM
not listed: [6]
inactive: all other assays above

Cc1ccc(C)c(C)c1
active: [12] 27.5 µM
not listed: [16]
inactive: all other assays above

CC(=O)OC/C=C(\C)CCC=C(C)C
active: [12] 48.3 µM
not listed: [6]
inactive: all other assays above

CCOC(=O)CCC(=O)OCC
active: [12] 47.8 µM
inactive: all other assays above

Nc1ccccc1N
active: [6] 41.3 µM | [9] 38.2 µM | [11] 23 µM | [12] 82.4 µM | [13] 15.7 µM | [14] 28.5 µM | [16] 25.9 µM | [19] 50.8 µM
inactive: all other assays above
